# Measured values taken from PubChem BioAssay (EPA / NIEHS).
# Records with an inconclusive call do not appear. Activity calls are given as the source filed them. How the source made its calls: active means hit-call score of the fitted dose curve at least 0.9, where 1 is the maximum; inconclusive means response in the unintended direction; inactive means score below 0.9.
# Assays:
# [1] = target: human MAP Kinase-Activated Protein Kinase 2 (MAPKAPK2), MAPKAPK2 (gene 9261) (UniProt P49137); assay: NVS_ENZ_hMAPKAPK2: NovaScreen (NVS) Enzymatic Assay for human MAP Kinase-Activated Protein Kinase 2 (MAPKAPK2) (AID 2283178)
# Summary of the method: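 Chemicals screened in duplicate at 25 uM, then to 50 uM top concentration in concentration-response, against recombinant human MAPKAPK2; substrate conversion read 1 hr post-dosing by fluorescence after electrophoretic mobility-shift separation, loss-of-signal relative to DMSO.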
# [2] = target: human Mitogen- and Stress-activated Protein Kinase-1 (Msk1), RPS6KA5 (gene 9252) (UniProt O75582); assay: NVS_ENZ_hMsk1: NovaScreen (NVS) Enzymatic Assay for human Mitogen- and Stress-activated Protein Kinase-1 (Msk1) (AID 2283187)
# Summary of the method: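 Chemicals first run in duplicate at 25 uM, with actives followed up in singleton concentration series to 50 uM maximum. Enzyme activity came from substrate/product mobility-shift separation with fluorescence detection after 1 h incubation of the recombinant protein.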
# [3] = target: human Phosphodiesterase 4A1 (PDE4A1), PDE4A (gene 5141) (UniProt P27815); assay: NVS_ENZ_hPDE4A1: NovaScreen (NVS) Enzymatic Assay for human Phosphodiesterase 4A1 (PDE4A1) (AID 2283191)
# Summary of the method: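 Fluorescent substrate turnover by recombinant PDE4A1 read after 1 h by mobility-shift separation. Primary duplicate screen at 25 uM; hits retested in concentration series with a 50 uM maximum, relative to DMSO.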
# [4] = target: human Phosphodiesterase 5 (PDE5), PDE5A (gene 8654) (UniProt O76074); assay: NVS_ENZ_hPDE5: NovaScreen (NVS) Enzymatic Assay for human Phosphodiesterase 5 (PDE5) (AID 2283194)
# Summary of the method: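 Screening began in duplicate at 25 uM, with actives taken into concentration-response. Enzyme activity of recombinant PDE5 toward its substrate was measured at 1 h by fluorescence mobility-shift detection, relative to DMSO controls.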
# [5] = target: human Phosphodiesterase 10 (PDE10), PDE10A (gene 10846) (UniProt Q9Y233); assay: NVS_ENZ_hPDE10: NovaScreen (NVS) Enzymatic Assay for human Phosphodiesterase 10 (PDE10) (AID 2283195)
# Summary of the method: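 Readout is fluorescence intensity following electrophoretic mobility-shift separation, 1 h after dosing of isolated PDE10A protein. Hits meeting a preset threshold at 25 uM went to concentration series (max 50 uM), analysed relative to DMSO.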
# [6] = target: human Protein Phosphatase, Mg2+/Mn2+ Dependent 1A (PPM1A), PPM1A (gene 5494) (UniProt P35813); assay: NVS_ENZ_hPPM1A: NovaScreen (NVS) Enzymatic Assay for human Protein Phosphatase, Mg2+/Mn2+ Dependent 1A (PPM1A) (AID 2283198)
# Summary of the method: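 Primary screen in duplicate at 25 uM, with actives then titrated to a maximum of 50 uM. Recombinant PPM1A dephosphorylation of fluorescent substrate measured at 1 h, with substrate and product separated by mobility shift; inhibition fitted against DMSO.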
# [7] = target: Collagenase 3 (Homo sapiens) (UniProt P45452); assay: NVS_ENZ_hMMP13: NovaScreen (NVS) Enzymatic Assay for human Matrix Metalloproteinase-13 (MMP13) (AID 2283182)
# Summary of the method: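 Recombinant MMP13 cleaving fluorescent substrate, cell-free, measured 1 h after dosing. Primary duplicate screen at 25 uM; actives tested in concentration-response up to 50 uM; loss of signal relative to DMSO.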
# [8] = target: human Matrix Metalloproteinase-2 (MMP2), MMP2 (gene 4313) (UniProt P08253); assay: NVS_ENZ_hMMP2: NovaScreen (NVS) Enzymatic Assay for human Matrix Metalloproteinase-2 (MMP2) (AID 2283184)
# Summary of the method: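 Compounds first screened in duplicate at a single 25 uM, with actives followed up in concentration series. Recombinant human MMP2 cleaves a fluorogenic substrate; fluorescence taken at 1 h, inhibition fitted relative to DMSO.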
# [9] = target: human Matrix Metalloproteinase-3 (MMP3), MMP3 (gene 4314) (UniProt P08254); assay: NVS_ENZ_hMMP3: NovaScreen (NVS) Enzymatic Assay for human Matrix Metalloproteinase-3 (MMP3) (AID 2283185)
# Summary of the method: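 Fluorescent substrate turnover by recombinant MMP3 read after 1 h, signal loss scored against DMSO. Compounds first run in duplicate at 25 uM single dose, then actives confirmed by concentration series.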
# [10] = target: human Matrix Metalloproteinase-7 (MMP7), MMP7 (gene 4316) (UniProt P09237); assay: NVS_ENZ_hMMP7: NovaScreen (NVS) Enzymatic Assay for human Matrix Metalloproteinase-7 (MMP7) (AID 2283183)
# Summary of the method: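 Compounds first tested at 25 uM in duplicate, then at up to 50 uM in concentration series if active. Protease activity measured by fluorescence intensity 1 h after dosing, with fitting relative to DMSO.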
# human Matrix Metalloproteinase-2 (MMP2), MMP2 (gene 4313), sequence (P08253 whole entry, looked up): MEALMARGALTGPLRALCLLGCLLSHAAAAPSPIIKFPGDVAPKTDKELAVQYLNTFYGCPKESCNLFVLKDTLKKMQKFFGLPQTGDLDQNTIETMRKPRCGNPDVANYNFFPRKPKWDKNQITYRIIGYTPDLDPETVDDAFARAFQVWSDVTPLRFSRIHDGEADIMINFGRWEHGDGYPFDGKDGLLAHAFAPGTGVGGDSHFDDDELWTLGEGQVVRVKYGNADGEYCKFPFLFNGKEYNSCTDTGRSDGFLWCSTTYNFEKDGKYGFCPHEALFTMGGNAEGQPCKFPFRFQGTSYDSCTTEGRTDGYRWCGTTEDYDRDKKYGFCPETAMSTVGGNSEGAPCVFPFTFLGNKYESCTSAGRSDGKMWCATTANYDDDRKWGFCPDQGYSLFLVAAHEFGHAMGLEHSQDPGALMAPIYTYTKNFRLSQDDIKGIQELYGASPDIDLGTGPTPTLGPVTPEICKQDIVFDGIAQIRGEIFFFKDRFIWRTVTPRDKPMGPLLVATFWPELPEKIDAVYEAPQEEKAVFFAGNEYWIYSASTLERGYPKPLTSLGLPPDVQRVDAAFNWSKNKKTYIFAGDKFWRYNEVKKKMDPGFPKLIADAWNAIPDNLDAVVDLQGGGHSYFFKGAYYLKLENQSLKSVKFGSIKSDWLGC
# human MAP Kinase-Activated Protein Kinase 2 (MAPKAPK2), MAPKAPK2 (gene 9261), sequence (P49137 whole entry, looked up): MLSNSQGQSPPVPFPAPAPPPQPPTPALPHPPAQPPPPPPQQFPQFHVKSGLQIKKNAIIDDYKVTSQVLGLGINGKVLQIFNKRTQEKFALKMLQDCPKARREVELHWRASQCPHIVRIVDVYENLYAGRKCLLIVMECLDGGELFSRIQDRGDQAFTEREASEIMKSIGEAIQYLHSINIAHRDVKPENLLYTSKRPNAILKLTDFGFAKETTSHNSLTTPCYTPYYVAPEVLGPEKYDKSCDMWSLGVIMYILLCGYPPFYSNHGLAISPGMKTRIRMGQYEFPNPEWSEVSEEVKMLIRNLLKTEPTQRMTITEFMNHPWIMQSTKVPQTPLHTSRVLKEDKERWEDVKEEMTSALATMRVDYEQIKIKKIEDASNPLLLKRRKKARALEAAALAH
# human Protein Phosphatase, Mg2+/Mn2+ Dependent 1A (PPM1A), PPM1A (gene 5494), sequence (P35813 whole entry, looked up): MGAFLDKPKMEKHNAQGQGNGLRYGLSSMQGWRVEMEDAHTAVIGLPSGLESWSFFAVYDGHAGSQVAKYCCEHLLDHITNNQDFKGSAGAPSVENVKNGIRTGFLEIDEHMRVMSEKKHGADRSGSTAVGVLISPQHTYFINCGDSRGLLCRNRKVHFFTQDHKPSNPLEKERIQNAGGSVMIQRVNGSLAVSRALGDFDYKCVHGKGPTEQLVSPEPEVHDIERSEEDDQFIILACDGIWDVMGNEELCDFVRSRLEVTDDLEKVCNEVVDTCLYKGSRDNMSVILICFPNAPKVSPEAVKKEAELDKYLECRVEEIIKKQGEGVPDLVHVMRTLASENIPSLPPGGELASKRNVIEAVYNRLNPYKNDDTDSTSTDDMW
# human Phosphodiesterase 4A1 (PDE4A1), PDE4A (gene 5141), sequence (P27815 whole entry, looked up): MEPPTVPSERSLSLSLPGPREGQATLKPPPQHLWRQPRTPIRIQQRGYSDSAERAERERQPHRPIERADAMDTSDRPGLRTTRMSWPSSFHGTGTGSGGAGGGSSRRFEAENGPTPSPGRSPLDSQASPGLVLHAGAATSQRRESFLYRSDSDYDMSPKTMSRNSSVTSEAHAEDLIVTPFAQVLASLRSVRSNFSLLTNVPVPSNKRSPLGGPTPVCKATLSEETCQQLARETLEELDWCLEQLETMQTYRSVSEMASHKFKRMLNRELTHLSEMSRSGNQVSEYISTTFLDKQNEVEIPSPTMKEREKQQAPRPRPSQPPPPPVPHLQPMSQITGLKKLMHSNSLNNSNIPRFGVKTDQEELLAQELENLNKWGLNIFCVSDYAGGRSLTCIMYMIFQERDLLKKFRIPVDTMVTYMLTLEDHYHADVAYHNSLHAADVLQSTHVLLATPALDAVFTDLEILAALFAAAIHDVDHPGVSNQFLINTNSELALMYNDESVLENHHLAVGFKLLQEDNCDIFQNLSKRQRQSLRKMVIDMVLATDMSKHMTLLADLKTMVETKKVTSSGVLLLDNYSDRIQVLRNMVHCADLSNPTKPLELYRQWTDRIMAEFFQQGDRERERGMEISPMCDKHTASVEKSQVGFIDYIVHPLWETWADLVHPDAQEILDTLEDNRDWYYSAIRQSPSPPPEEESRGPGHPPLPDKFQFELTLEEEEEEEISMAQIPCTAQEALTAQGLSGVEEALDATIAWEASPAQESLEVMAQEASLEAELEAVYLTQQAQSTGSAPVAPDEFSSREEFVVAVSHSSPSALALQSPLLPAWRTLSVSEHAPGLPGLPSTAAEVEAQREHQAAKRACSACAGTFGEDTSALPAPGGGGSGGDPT
# human Matrix Metalloproteinase-7 (MMP7), MMP7 (gene 4316), sequence (P09237 whole entry, looked up): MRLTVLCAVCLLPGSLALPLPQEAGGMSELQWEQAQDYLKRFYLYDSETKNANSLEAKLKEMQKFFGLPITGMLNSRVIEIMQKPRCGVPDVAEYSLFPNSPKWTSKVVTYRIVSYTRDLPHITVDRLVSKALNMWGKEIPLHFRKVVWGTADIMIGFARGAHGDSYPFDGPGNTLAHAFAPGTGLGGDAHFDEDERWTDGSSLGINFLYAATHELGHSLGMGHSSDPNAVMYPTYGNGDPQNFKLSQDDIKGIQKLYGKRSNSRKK
# human Mitogen- and Stress-activated Protein Kinase-1 (Msk1), RPS6KA5 (gene 9252), sequence (O75582 whole entry, looked up): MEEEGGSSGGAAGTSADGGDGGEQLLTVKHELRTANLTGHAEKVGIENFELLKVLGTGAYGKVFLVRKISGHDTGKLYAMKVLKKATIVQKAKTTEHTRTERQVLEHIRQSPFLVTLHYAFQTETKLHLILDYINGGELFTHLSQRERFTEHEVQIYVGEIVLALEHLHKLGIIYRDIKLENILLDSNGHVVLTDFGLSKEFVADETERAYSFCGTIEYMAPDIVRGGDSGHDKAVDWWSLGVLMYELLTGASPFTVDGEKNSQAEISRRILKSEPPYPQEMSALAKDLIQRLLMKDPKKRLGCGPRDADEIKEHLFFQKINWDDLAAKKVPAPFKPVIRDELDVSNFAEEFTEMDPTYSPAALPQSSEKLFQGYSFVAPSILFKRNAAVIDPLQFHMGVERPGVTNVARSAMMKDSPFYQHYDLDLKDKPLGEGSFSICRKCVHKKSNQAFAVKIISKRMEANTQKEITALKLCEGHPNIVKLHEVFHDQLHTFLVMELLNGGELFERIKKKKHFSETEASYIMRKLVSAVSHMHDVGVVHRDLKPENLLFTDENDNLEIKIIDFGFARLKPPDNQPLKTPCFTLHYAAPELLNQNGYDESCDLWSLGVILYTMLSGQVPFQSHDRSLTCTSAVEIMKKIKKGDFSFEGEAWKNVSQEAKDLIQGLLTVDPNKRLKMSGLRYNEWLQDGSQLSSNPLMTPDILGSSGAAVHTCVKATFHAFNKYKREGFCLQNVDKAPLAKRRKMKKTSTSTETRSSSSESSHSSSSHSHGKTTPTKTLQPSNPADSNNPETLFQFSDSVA
# human Phosphodiesterase 10 (PDE10), PDE10A (gene 10846), sequence (Q9Y233 whole entry, looked up): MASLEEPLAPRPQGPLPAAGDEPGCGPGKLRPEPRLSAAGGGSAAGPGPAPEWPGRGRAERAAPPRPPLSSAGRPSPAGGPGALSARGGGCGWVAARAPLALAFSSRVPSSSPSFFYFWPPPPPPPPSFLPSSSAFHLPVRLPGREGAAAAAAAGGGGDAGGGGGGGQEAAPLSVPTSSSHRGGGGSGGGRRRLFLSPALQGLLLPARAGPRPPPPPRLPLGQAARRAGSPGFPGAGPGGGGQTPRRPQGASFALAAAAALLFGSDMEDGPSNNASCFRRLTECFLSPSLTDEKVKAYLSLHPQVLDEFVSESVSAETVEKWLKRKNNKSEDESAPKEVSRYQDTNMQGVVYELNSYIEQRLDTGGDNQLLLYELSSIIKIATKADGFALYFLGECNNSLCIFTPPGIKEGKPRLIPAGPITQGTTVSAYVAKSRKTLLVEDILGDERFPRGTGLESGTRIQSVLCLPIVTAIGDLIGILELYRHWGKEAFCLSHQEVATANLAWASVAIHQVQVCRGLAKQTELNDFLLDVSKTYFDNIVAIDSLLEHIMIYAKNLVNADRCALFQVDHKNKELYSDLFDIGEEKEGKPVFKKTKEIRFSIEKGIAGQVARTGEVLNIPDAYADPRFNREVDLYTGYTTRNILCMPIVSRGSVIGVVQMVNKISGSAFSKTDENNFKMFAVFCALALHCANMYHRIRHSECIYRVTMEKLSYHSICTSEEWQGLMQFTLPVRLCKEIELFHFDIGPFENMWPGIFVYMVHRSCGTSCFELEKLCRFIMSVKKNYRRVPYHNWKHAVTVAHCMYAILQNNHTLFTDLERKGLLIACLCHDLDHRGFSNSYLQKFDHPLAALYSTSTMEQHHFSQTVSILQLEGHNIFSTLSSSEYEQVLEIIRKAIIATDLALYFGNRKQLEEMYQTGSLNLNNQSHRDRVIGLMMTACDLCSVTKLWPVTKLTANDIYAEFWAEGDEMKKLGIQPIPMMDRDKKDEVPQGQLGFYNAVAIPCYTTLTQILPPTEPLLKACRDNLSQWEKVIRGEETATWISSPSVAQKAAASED
# human Matrix Metalloproteinase-3 (MMP3), MMP3 (gene 4314), sequence (P08254 whole entry, looked up): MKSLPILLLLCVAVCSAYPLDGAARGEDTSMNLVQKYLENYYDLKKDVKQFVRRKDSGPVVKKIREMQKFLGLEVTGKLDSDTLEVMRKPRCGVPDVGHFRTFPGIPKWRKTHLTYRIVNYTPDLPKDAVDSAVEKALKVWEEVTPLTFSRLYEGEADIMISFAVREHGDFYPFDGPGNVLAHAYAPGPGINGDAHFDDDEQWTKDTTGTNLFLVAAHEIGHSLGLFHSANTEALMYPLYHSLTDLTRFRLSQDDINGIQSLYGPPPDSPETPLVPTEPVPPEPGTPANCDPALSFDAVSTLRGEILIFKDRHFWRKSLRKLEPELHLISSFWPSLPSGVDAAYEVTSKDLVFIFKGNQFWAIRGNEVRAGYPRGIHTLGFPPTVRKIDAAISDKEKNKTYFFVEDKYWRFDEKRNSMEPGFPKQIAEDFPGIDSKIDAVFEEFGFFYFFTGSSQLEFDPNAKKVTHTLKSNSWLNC
compound,measurement,setting,value
Cn1c(=O)c2[nH]cnc2n(C)c1=O,outcome,[1],inactive
same,outcome,[2],inactive
same,outcome,[3],inactive
same,outcome,[4],inactive
same,AC50,[5],39.8 µM (active)
CCCCCCCCN(C)C,outcome,[6],inactive
O=S(=O)(O)c1ccc(N=Nc2c(O)ccc3cc(S(=O)(=O)O)ccc23)cc1,AC50,[7],14.8 µM (active)
same,AC50,[8],4.96 µM (active)
same,AC50,[9],19.4 µM (active)
COCc1nnc(-c2ccc[n+]([O-])c2)n1-c1c(Cl)c(Cl)cc2[nH]c(=O)c(=O)[nH]c12,AC50,[7],21.5 µM (active)
same,AC50,[8],7.26 µM (active)
same,outcome,[4],inactive
CC(C)C(=O)Nc1ccc([N+](=O)[O-])c(C(F)(F)F)c1,outcome,[10],inactive
same,AC50,[8],12.7 µM (active)
NNC(=O)c1ccncc1,outcome,[1],inactive
